Source: PubChem
Only a selection was taken, and hits are over-represented in it overall.
Tg IFNy HTS: T. gondii growth inhibition under IFN-gamma. Toxoplasma gondii growth in IFN-gamma-treated host cells; stronger effect = lower value. activity change, negative = inhibition, % (test concentration not listed). 3.8% of 69,000 active. AID 1259416; in the data active means activity change below about -70%, passing the limit was not always enough;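 further: host cells are HeLa cells infected with Toxoplasma gondii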
The depositor's hits bear a star; i = inactive; ! = a repeat was not active.

SMILES	Tg IFNy HTS
Cc1ccc(-c2ccc([C@@H]3[C@@H]4CN(Cc5ccccc5F)C[C@H]3N4)cc2)cc1	-73*
Cc1nc(-c2ccc(F)cc2)sc1CCNC(=O)C12CC3CC(CC(C3)C1)C2	-91*
COc1ccc(CCn2cncc2-c2cnc(N3CCOCC3)nc2)cc1C	1
CCOc1ccc(CN2CCC3(CC2)CNC(=O)C3)cn1	-4
COc1ccccc1-n1cc(CN2CCC3(CC2)C(=O)N(C(C)C)C(=O)N3C)cn1	-1
CCc1c(C)sc2c1CCN(Cc1nc(-c3ccc(OC)cc3OC)oc1C)C2c1ccccc1 (configuration not stated)	-12
CCCc1cc(C(=O)N2[C@@H]3CC[C@H]2CNC(=O)C3)cs1	20
COc1ccc(S(=O)(=O)Nc2ccc3c(c2)C(=O)N([C@@H](C)CO)C[C@@H](C)[C@@H](CN(C)S(=O)(=O)c2ccc(Cl)cc2)OCCCC[C@H](C)O3)cc1	-128*
O=C(O)c1ccc2cc(-c3ccc(O)c(C45CC6CC(CC(C6)C4)C5)c3)ccc2c1	-74*
COc1ccc(F)c(CN2CCC(NS(C)(=O)=O)CC2)c1Cl	4
Cc1nc(N2CCCC2)nc2c1CCN(C(=O)c1ccoc1C)CC2	-1
COCc1ncn2c1CN(S(=O)(=O)c1cccs1)CCC2	1
Nc1cc(=O)[nH]c(SCC(=O)NCc2ccccc2)n1	-69
Cc1cccc(/C=N/Nc2cc(N3CCOCC3)nc(OCCc3ccccn3)n2)c1	-74*
Cc1cccc(-c2ccc(C3[C@@H]4CN(C(=O)c5ccncc5)C[C@H]3N4)cc2)c1 (some centres not stated)	-7
CCCOc1ccc(CNC(=O)c2nnn(Cc3nc(-c4ccc(C)cc4)oc3C)c2C)cc1	-21
COCC(C)NC(=O)C1CCN(S(=O)(=O)c2ccc(F)cc2)CC1 (configuration not stated)	-32
Clc1ccccc1C(c1ccccc1)(c1ccccc1)n1ccnc1	-83*!
COc1cccc(-c2nc3c(s2)CN(S(=O)(=O)c2ccc(Cl)cc2)CC3)c1	-58
COc1ccccc1C(=O)Nc1cnc2sc3c(n2c1=O)CCC(C(C)(C)C)C3 (configuration not stated)	-56
CCOC(=O)c1c(N)sc2c1-c1ccccc1C2	65
CC(C)CC(=O)N1CC2(CCN(Cc3ccsc3)C2)C1	-39
O=C(CN1C(=O)COc2ccc(C(=O)c3cccs3)cc21)NCCC1=CCCCC1	28
OCC(O)CN1CCN(c2ccccc2)CC1 (configuration not stated)	-5
CN1CCN(c2ncnc3ccc(-c4cccc5[nH]ccc45)cc23)CC1	-76*
SMILES	Tg IFNy HTS
CSc1cccc(NC(=O)Nc2ccc(-c3nc(-c4ccccc4)co3)cc2)c1	68
S=C(NCCc1ccccn1)NN1C2CSC1CS2	-84*
Cc1nc(-c2ccccc2)sc1CCNS(=O)(=O)c1ccccc1	369
NC(=O)c1cncc(N2CCC(CO)(Cc3ccccc3)CC2)n1	-32
Nc1nc(CSc2nnc(-c3ccncc3)o2)nc(Nc2ccccc2)n1	5
COC(=O)CCC(=O)N1CC2CN(Cc3ccc[nH]3)CC2C1 (configuration not stated)	35
Cc1ccc(Sc2ccc(-c3nccn3CCO)o2)cc1	-1
CC1CCN(S(=O)(=O)c2ccc3c(c2)CCC(=O)N3CC(=O)Nc2ccccc2)CC1	-2
Cc1ccc(-c2nccc(C(F)(F)F)n2)c(-n2cccn2)c1	-5
Cc1nn(C)c(C)c1CCNC(=O)C1CC(=O)N(c2ccc(Cl)cc2)C1 (configuration not stated)	-10
COc1ccc(C(=O)CSc2nnc(-c3ccoc3)c(-c3ccoc3)n2)cc1	159
COCc1ncn2c1CN(C(=O)c1cc(C)oc1C)CC2	478
CN(C)C(=O)N1CCC[C@]2(C(=O)NCC3CC3)CN(Cc3cnn(C)c3)C[C@H]2C1	-1
CCc1nc(SCc2nnc(-c3ccc(C)cc3)o2)c2c(C)c(C)sc2n1	-32
O=C1Cc2cc(CCN3CCN(c4nsc5ccccc45)CC3)c(Cl)cc2N1	-81*
CN(Cc1ccccn1)C(=O)c1cc(-c2cnc(-c3ccccc3)nc2)cn1C	65
Cc1oc(-c2ccccc2)nc1CNS(=O)(=O)c1ccc(F)cc1	-7
COc1ccc(-c2[nH]ncc2CN2CCCC(C(=O)c3ccccc3SC)C2)cc1 (configuration not stated)	7
O=C(c1ccco1)N1CCc2ncnc(NC3CC3)c2CC1	-86*
O=C(COc1ccc(Cl)cc1)N1CCC2(CC1)Nc1ccccc1-n1cccc12	-8
COc1ccc(CN(C)C[C@@H]2OCCCC[C@H](C)Oc3ccc(NC(=O)C4CCCCC4)cc3C(=O)N([C@@H](C)CO)C[C@@H]2C)cc1	93
OCc1ccc(-c2nccn2CC2COCCO2)o1 (configuration not stated)	-1
COc1cccc(NC(=O)Nc2ccc3c(c2)C(=O)N(C)C[C@H](OC)[C@@H](C)CN[C@H](C)CO3)c1	28
COc1cc(CCc2cc(NC(=O)c3ccc(N4C[C@@H](C)N[C@@H](C)C4)cc3)n[nH]2)cc(OC)c1	-74*
NC(=O)c1csc(N2CCC(CO)(Cc3ccccc3)CC2)n1	-8
SMILES	Tg IFNy HTS
COc1ccc(/C=C\c2cc(OC)c(OC)c(OC)c2)cc1OP(=O)(O)O	-63
Cc1nn(-c2ccccc2)nc1CNS(=O)(=O)c1ccc2c(c1)N(C)CCO2	4
NC(=O)Cc1cccc(C(=O)c2ccccc2)c1N	19
CO[C@H]1CN(C(=O)N2CCCC2)[C@H]2CCCO[C@@H]12	136
CCOc1ccccc1NC(=O)CC(=O)N(C)C(C)c1nccs1 (configuration not stated)	0
CC(C)C[C@@H](C(=O)N[C@H](C(=O)OC1CCCC1)c1ccccc1)[C@H](O)C(=O)NO	-85*
S=C(NCCCn1ccnc1)Nc1cc(Cl)ccc1Cl	30
CN1CCC2(CN(c3ncccn3)CC23CCN(C(=O)c2ccccn2)CC3)C1=O (configuration not stated)	2
CCN1CCN(CCNC(=O)c2csc(-c3ccc(N4CCCC4)nc3)n2)CC1	-81*
Cc1ccc(-c2cn[nH]c2C2CCCN(C(=O)c3ccc[nH]3)C2)cc1 (configuration not stated)	-92*
Fc1ccc(-n2cccn2)c(C2NCCc3[nH]cnc32)c1 (configuration not stated)	-5
O=C(Cc1cccnc1)N1[C@H](CO)[C@H](c2ccccc2)[C@H]1CNCC1CCC1	5
O=C(NCc1cccc(Cl)c1)c1c(O)c2cccnc2n(-c2ccc(F)cc2)c1=O	128
CCc1cccc(NC(=O)CCC(=O)N2CCOCC2CC(=O)O)c1 (configuration not stated)	24
